Measurements reported in PubChem BioAssay (NCATS).
Records with an inconclusive call do not appear. Active and inactive are the calls of the source. Unless noted, calls follow the shape of the dose curve; as a rule, active = well fitted curve in either direction with a large enough effect (not every such curve was filed as active); inconclusive = small, poorly fitted or top-dose-only effect, or another doubt; inactive = flat fitted curve, though single readings scatter.

Assays:
[1] = target: Lysosomal acid glucosylceramidase (Homo sapiens) (UniProt P04062); test: Glucocerebrosidase-p2 (AID 348; in the data active = potency below about 10 µM; also: potency is read from the fitted curve at half-maximal effect); settings: purified GBA, blue fluorogenic substrate, 40 min
Lysosomal acid glucosylceramidase (Homo sapiens), sequence (P04062 whole entry, looked up): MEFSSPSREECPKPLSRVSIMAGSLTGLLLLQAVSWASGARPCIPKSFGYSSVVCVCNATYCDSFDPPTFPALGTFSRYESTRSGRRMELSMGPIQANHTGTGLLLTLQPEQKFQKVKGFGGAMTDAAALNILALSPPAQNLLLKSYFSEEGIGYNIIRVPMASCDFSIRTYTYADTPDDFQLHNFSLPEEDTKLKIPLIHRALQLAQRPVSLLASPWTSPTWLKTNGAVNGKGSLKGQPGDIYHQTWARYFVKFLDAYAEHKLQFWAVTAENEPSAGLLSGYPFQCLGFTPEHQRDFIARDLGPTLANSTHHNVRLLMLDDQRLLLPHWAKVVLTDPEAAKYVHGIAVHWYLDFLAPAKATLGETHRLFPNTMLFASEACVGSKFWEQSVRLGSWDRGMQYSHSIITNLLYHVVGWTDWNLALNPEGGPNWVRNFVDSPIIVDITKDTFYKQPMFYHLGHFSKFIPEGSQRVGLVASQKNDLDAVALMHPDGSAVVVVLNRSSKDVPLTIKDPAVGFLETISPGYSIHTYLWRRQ
Method in brief: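 Compounds titrated from 0.6 nM upwards against 0.2 nM enzyme in pH 5.9 citric acid/KH2PO4, taurocholate, tween-20; blue fluorogenic substrate 80 uM, 40 min room temperature, stopped and read Ex 365/Em 440 for AC50.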

[2] = AP1 Signaling Pathway (AID 357); settings: ME-180 AP-1-bla reporter, EGF-induced, beta-lactamase ratio, 5 h; at 7.69 µM (top of the series) unless noted; also: % is scaled to controls: 0 for no effect and ±100 for the full control effect
Method in brief: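 ME-180 cells with beta-lactamase reporter under AP-1 response element, stimulated with EC50 EGF; compounds tested in titration series, 5 h at 37 °C. CCF4 substrate added 2.5 h at room temperature; 460/530 nm emission ratio gave %activity and AC50.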

[3] = NFAT Signaling Pathway (AID 444); settings: Jurkat NFAT-bla M1, carbachol, beta-lactamase ratio, 5 h; at 7.69 µM (top of the series) unless noted;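 also: carbachol stimulus at about its EC50 of 1 µM final; % is scaled to controls: 0 for no effect and ±100 for the full control effect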
Method in brief: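 Jurkat cells with NFAT-driven β-lactamase reporter and co-expressed M1 receptor, stimulated with carbachol (final 1 uM, ~EC50), compound titration, 5 h at 37 °C. CCF4 loaded 1 h at RT; 460/530 nm ratio gave %activity and AC50.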

[4] = Stat Signaling Pathway (AID 446); settings: ME-180 (cervical carcinoma) SIE beta-lactamase reporter, IL-6 stimulated, 5 h; at 7.69 µM (top of the series) unless noted;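 also: ME-180 cervical cancer cells given 40 pM IL-6 alongside compound; SIE-controlled beta-lactamase reporter measured as 460/530 nm FRET emission ratio; % is scaled to controls: 0 for no effect and ±100 for the full control effect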
Method in brief: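 IL-6/STAT signaling read in ME-180 cells via an SIE beta-lactamase reporter. Stimulus was 40 pM IL-6 (its AC50) for 5 hrs, so both activation and inhibition register.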

[5] = target: Glucocorticoid receptor (Homo sapiens) (UniProt P04150); test: GR-EFC Redistribution (AID 451; calls by dose curve; also: potency is read from the fitted curve at half-maximal effect); settings: CHO-K1 GR-EFC translocation, beta-gal luminescence, 2 h
Glucocorticoid receptor (Homo sapiens), sequence (P04150 whole entry, looked up, the tested form may be a part): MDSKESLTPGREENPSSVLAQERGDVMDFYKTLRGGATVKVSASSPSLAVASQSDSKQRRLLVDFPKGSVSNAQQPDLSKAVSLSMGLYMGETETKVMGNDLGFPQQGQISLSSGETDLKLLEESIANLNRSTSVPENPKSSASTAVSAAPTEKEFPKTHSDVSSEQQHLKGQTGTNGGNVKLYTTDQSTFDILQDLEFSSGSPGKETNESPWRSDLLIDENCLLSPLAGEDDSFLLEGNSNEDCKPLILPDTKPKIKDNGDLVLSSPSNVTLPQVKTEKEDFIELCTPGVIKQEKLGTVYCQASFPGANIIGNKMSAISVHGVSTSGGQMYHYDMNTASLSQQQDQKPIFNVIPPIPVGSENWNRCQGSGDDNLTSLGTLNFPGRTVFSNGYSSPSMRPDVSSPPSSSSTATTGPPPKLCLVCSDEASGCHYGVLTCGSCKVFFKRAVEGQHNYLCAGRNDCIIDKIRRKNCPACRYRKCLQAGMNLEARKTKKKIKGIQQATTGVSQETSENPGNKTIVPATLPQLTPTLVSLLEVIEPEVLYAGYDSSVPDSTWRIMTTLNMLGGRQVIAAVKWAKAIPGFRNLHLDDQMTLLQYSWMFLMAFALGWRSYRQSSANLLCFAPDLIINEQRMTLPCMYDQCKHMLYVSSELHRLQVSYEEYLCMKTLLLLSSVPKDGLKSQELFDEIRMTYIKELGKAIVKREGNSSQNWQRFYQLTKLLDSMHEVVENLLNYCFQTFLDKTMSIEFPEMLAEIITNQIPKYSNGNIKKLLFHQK
Method in brief: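 CHO-K1 cells expressing nuclear EA and GR-ED fragments of b-gal; compounds titrated up to 46 uM final, 2 h at 37 C. GR nuclear translocation read as complemented b-gal luminescence after 1 h RT detection.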

[6] = target: Mitogen-activated protein kinase 10 (Mus musculus) (UniProt Q61831); test: JNK3 AlphaScreen Assay (AID 530); settings: JNK3 lysate, c-Jun phosphorylation; series mostly up to 57.1 µM;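 also: kinase came from lysate of stimulated human HepG2 cells; signal reports phosphorylation of biotinylated GST-cJun 1-79 at Ser73 with 10 µM ATP; % is scaled to controls: 0 for no effect and ±100 for the full control effect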
Method in brief: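 qHTS format: compounds tested as titrations against IL-1beta/TNF-alpha-activated HepG2 lysate JNK3 with biotin-GST-cJun substrate and 10 uM ATP at room temperature. Loss of anti-phospho-cJun AlphaScreen signal indicates inhibition.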

[7] = target: 3',5'-cyclic-AMP phosphodiesterase 4B (Homo sapiens) (UniProt Q07343); test: qHTS Assay for Inhibitors of PDE-IV (AID 607; active = well fitted activation curve with a large enough effect in the main read-out, with a control signal flat, not every such curve was filed as active; also: % of control where 0% means no effect); settings: HEK293 ACTOne CNG channel cells, membrane potential fluorescence; series mostly up to 22.9 µM
3',5'-cyclic-AMP phosphodiesterase 4B (Homo sapiens), sequence (Q07343 whole entry, looked up): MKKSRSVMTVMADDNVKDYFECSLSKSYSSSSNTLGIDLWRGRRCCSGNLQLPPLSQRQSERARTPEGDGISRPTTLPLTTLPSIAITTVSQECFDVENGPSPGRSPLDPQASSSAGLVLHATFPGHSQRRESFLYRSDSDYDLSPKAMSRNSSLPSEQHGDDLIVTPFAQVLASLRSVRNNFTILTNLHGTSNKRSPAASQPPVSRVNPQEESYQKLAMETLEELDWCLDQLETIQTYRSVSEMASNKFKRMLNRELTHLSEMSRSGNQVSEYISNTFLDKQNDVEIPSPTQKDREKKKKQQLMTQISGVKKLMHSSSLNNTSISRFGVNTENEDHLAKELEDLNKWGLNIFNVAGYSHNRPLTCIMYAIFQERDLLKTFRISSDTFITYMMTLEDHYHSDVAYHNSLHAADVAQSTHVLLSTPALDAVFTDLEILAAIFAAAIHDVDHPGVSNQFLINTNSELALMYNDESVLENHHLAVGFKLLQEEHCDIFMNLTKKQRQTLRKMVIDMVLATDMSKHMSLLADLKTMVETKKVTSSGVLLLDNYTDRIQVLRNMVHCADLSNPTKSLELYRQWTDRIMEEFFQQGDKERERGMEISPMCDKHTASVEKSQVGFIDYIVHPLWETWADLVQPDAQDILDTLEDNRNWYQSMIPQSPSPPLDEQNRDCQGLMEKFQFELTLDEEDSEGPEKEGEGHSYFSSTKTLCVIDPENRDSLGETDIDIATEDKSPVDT
Method in brief: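 Live HEK293 cells with a modified cyclic nucleotide-gated (CNG) channel report intracellular cAMP via membrane-potential dye fluorescence (ex 535/em 590 nm). Endogenous PDE-IV was targeted. Compounds were tested at up to 22.9 uM final; RO 20-1724 100 uM served as control.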

[8] = qHTS Assay for Lipid Storage Modulators (AID 1519; calls by dose curve); settings: Drosophila S3 cells, BODIPY lipid droplet/cell ratio, laser cytometry, cells loaded with oleic acid; for activity change, negative = inhibition: at 57.5 µM (top of the series)
Method in brief: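 Cells seeded at 5,000 per well were treated with compounds over a concentration series and loaded with oleic acid (400 uM, as added). Lipid droplet fluorescence (488 nm excitation, 500-530 nm channel) was read by laser-scanning cytometry and normalized to 20 uM Triacsin C.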

[9] = Primary qHTS for small molecule stabilizers of the endoplasmic reticulum resident proteome: Secreted ER Calcium Modulated Protein (SERCaMP) assay (AID 1508630; active = well fitted inhibition curve with a large enough effect; also: % is scaled to controls: 0 for no effect and ±100 for the full control effect); settings: SH-SY5Y GLuc-SERCaMP (Gaussia luciferase released on ER calcium loss) secretion, thapsigargin, luminescence; series mostly up to 38.4 µM
Method in brief: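 GLuc-SERCaMP-expressing SH-SY5Y cells, pretreated 16 h with compound, are challenged with thapsigargin to empty ER calcium stores; after 4 h, coelenterazine is added directly to the medium and luminescence is imaged.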

[10] = measured here: cell count channel max response
[11] = measured here: lipid channel max response

COc1ccc(NC(=O)N2CC3(CCN(C(=O)c4cc(C(F)(F)F)cc(C(F)(F)F)c4)CC3)C2)cc1
18.4%: max response [8, 11]
inactive: Potency [1] > 11.4 µM | activity change, negative = inhibition [2] -15.1% | activity change, negative = inhibition [3] 16% | activity, negative = inhibition [4] -20.2% | Potency [5] > 46 µM | Potency [6] | Potency [7] | activity change, negative = inhibition [8] 2.01% | outcome [9]
12.2%: max response [8, 10]

CC(=O)N1CCC2(CCCN(C(=O)Nc3cccc(C#N)c3)C2)CC1
15.6%: max response [8, 11]
inactive: Potency [1] > 11.4 µM | activity change, negative = inhibition [2] -1.46% | activity change, negative = inhibition [3] -5.5% | activity, negative = inhibition [4] 4.81% | Potency [5] > 46 µM | Potency [6] | Potency [7] | activity change, negative = inhibition [8] 0.477% | outcome [9]
12.8%: max response [8, 10]

Cn1cccc1C(=O)N1CCC2(CC1)CN(C(=O)Nc1cccc(F)c1)C2
inactive: Potency [1] > 11.4 µM | activity change, negative = inhibition [2] 5.05% | activity change, negative = inhibition [3] 6.99% | activity, negative = inhibition [4] -4.36% | Potency [5] > 46 µM | Potency [6] | Potency [7] | activity change, negative = inhibition [8] 2.3% | outcome [9]
-3.47%: max response [8, 10]
0.81%: max response [8, 11]

CC(=O)N1CCC2(CC1)CN(c1cccc(-c3ccccc3)c1)C2
inactive: Potency [1] > 11.4 µM | activity change, negative = inhibition [2] -4.65% | activity change, negative = inhibition [3] 16.1% | activity, negative = inhibition [4] 1.02% | Potency [5] > 46 µM | Potency [6] | Potency [7] | activity change, negative = inhibition [8] 6.04% | outcome [9]
6.96%: max response [8, 10]
17.4%: max response [8, 11]

COCC(=O)N1CCC2(CC1)CN(c1ccncc1)C2
inactive: Potency [1] > 11.4 µM | activity change, negative = inhibition [2] -2.96% | activity change, negative = inhibition [3] 2.67% | activity, negative = inhibition [4] -1.5% | Potency [5] > 46 µM | Potency [6] | Potency [7] | activity change, negative = inhibition [8] 2.59% | outcome [9]
11.2%: max response [8, 11]
4.76%: max response [8, 10]

COCC(=O)N1CCC2(CC1)CN(c1ccc(-c3ccccc3)cc1)C2
-3.13%: max response [8, 11]
inactive: Potency [1] > 11.4 µM | activity change, negative = inhibition [2] 2.14% | activity change, negative = inhibition [3] 14.1% | activity, negative = inhibition [4] -17.6% | Potency [5] > 46 µM | Potency [6] | Potency [7] | activity change, negative = inhibition [8] 2.72% | outcome [9]
-7.54%: max response [8, 10]

CS(=O)(=O)N1CCC2(CC1)CN(c1ccccn1)C2
7.05%: max response [8, 10]
inactive: Potency [1] > 11.4 µM | activity change, negative = inhibition [2] 2.96% | activity change, negative = inhibition [3] -0.983% | activity, negative = inhibition [4] 5.22% | Potency [5] > 46 µM | Potency [6] | Potency [7] | activity change, negative = inhibition [8] 2.99% | outcome [9]
10.2%: max response [8, 11]

CC(C)NC(=O)N1CC[C@@]2(CCCN(C(=O)c3ccncc3)C2)C1
-1.86%: max response [8, 10]
0.996%: max response [8, 11]
inactive: Potency [1] > 11.4 µM | activity change, negative = inhibition [2] -20.1% | activity change, negative = inhibition [3] 16.9% | activity, negative = inhibition [4] -4.77% | Potency [5] > 46 µM | Potency [6] | Potency [7] | activity change, negative = inhibition [8] 0.271% | outcome [9]

O=S(=O)(c1ccccc1)N1CCC2(CC1)CN(c1ccccc1)C2
18.4%: max response [8, 11]
12.5%: max response [8, 10]
inactive: Potency [1] > 11.4 µM | activity change, negative = inhibition [2] 3.38% | activity change, negative = inhibition [3] 8.23% | activity, negative = inhibition [4] -6.85% | Potency [5] > 46 µM | Potency [6] | Potency [7] | activity change, negative = inhibition [8] 4.76% | outcome [9]

Cn1cccc1C(=O)N1CCC2(CCN(C(=O)Nc3cccc(C#N)c3)CC2)CC1
4.21%: max response [8, 10]
11.6%: max response [8, 11]
inactive: Potency [1] > 11.4 µM | activity change, negative = inhibition [2] -16.2% | activity change, negative = inhibition [3] 8.67% | activity, negative = inhibition [4] -3.46% | Potency [5] > 46 µM | Potency [6] | Potency [7] | activity change, negative = inhibition [8] 4.21% | outcome [9]

COCC(=O)N1CCC2(CC1)CN(c1ccccc1)C2
15%: max response [8, 10]
inactive: Potency [1] > 11.4 µM | activity change, negative = inhibition [2] -8.7% | activity change, negative = inhibition [3] 2.5% | activity, negative = inhibition [4] 10.6% | Potency [5] > 46 µM | Potency [6] | Potency [7] | activity change, negative = inhibition [8] 4.95% | outcome [9]
21.1%: max response [8, 11]

Cc1noc(C)c1C(=O)N1CCC[C@@]2(CCN(C(=O)Nc3ccccc3)C2)C1
inactive: Potency [1] > 11.4 µM | activity change, negative = inhibition [2] -22.6% | activity change, negative = inhibition [3] 19.8% | activity, negative = inhibition [4] -2.21% | Potency [5] > 46 µM | Potency [6] | Potency [7] | activity change, negative = inhibition [8] 3.24% | outcome [9]
3.75%: max response [8, 10]
7.38%: max response [8, 11]

CC(=O)N1CCC[C@@]2(CCN(C(c3ccccc3)c3ccccc3)C2)C1
-8.87%: max response [8, 11]
inactive: Potency [1] > 11.4 µM | activity change, negative = inhibition [2] -0.322% | activity change, negative = inhibition [3] 3.9% | activity, negative = inhibition [4] -10.9% | Potency [5] > 46 µM | Potency [6] | Potency [7] | activity change, negative = inhibition [8] -4.88% | outcome [9]
-3.73%: max response [8, 10]

CC(C)CN1CC2(CCN(C(=O)c3cnccn3)CC2)C1
20.3%: max response [8, 11]
inactive: Potency [1] > 11.4 µM | activity change, negative = inhibition [2] -4.93% | activity change, negative = inhibition [3] -25.4% | activity, negative = inhibition [4] -6.85% | Potency [5] > 46 µM | Potency [6] | Potency [7] | activity change, negative = inhibition [8] 3.58% | outcome [9]
13.2%: max response [8, 10]

O=C(Nc1cccc(F)c1)N1CC2(CCN(C(=O)c3ccco3)CC2)C1
13.6%: max response [8, 11]
inactive: Potency [1] > 11.4 µM | activity change, negative = inhibition [2] -3.07% | activity change, negative = inhibition [3] 4.39% | activity, negative = inhibition [4] 1.12% | Potency [5] > 46 µM | Potency [6] | Potency [7] | activity change, negative = inhibition [8] 5.94% | outcome [9]
1.85%: max response [8, 10]
